Screening results as filed in PubChem BioAssay.
CtBP-E1A blk: blocks the CtBP interaction with E1A; AlphaScreen GST-E1A/His-CtBP binding, 1536-well; hits give low values; AID 651724; 340,000 tested, 0.49% active; activity change, % (concentration not given with the values); in the data active = activity change below about -65%; inconclusive = mostly about -30% to -63%
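Steps: dispense buffer (Tris pH 8.0, NaCl 300 mM, TCEP 1 mM, BSA, Tween 20); add 5X protein mix (GST-E1A, His-CtBP, 125 nM each); pin 23 nL compound; 2 h at 37 °C, dark; add 5X beads (50 ug/mL); 1 h; read.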
Six1-Eya2 inh: blocks human Six1 binding to Eya2; Q15475+O00167; 360,000 tested, 0.56% active; AlphaScreen GST-Six1/His-Eya2 binding, biochemical; hits give low values; activity change, % (concentration not given with the values); in the data active = activity change below about -65%; inconclusive = mostly about -30% to -63%
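GST-Six1 + His-Eya2 (5X stock: 250/500 nM); Tris pH 8.0, 300 mM NaCl, 0.05% BSA, 0.02% Tween 20; GSH donor/Ni acceptor beads; 1 h 37 °C dark; AlphaScreen readout.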
JMJD2A Tudor: blocks the human JMJD2A Tudor domain | O75164 | AlphaScreen JMJD2A-Tudor / H3K4me3 peptide binding | Potency, µM (highest dose often 114 µM), hits mostly inhibitors | 390,000 tested, 4.4% active | AID 504339; also: nearly all actives have a fitted effect of over 50% in size
HP1b binding inh: HP1-beta chromodomain-methylated histone interaction inhibition; AlphaScreen HP1-beta / biotin-H3K9me3 peptide binding; Potency, µM (titrated, usually from 114 µM), most hits filed as inhibitors; 390,000 tested, 0.56% active; AID 540317; also: nearly all actives have a fitted effect of over 70% in size
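Compound inhibition of the preformed complex between 50 nM HP1-beta and 50 nM biotinylated H3K9me3 peptide was read by AlphaScreen. Buffer was PBS pH 7.4 with 0.01% Tween-20. Incubations ran 30 min at room temperature, with 10 ug/mL donor/acceptor beads.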
G9a inh: G9a (human) methyltransferase inhibition; Q96KQ7; G9a H3K9 monomethylation, AlphaScreen, 2 h; Potency, µM (series often up to 102 µM), usual class: inhibitors; 350,000 tested, 8.8% active; AID 504332; also: nearly all actives have a fitted effect of over 75% in size
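Chemiluminescent proximity detection of H3K9 monomethylation, read after 10 min bead incubation in the dark. Reaction: 20 nM G9a, 500 nM biotin-H3K9 peptide, 20 uM SAM cofactor, 2 h, room temperature, following 15 min enzyme-compound preincubation.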
BAZ2B inh: blocks human BAZ2B. Q9UIF8. AlphaScreen BAZ2B-H3K14Ac peptide displacement. Potency, µM (titrated, usually from 114 µM), hits mostly inhibitors. 360,000 tested, 4.4% active; also: nearly all actives have a fitted effect of over 60% in size
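Complex of BAZ2B and biotin-H3K14Ac (50 nM apiece) forms over 30 min at RT, then faces library compounds up to 110 uM for another 30 min; AlphaScreen beads added, 20 min dark incubation, luminescence read.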
Hits are given with their value; i = inactive; ? = inconclusive; nt = no result given; [ ] = dose if it differs, or a comment. A selection: hits, their analogues and other compounds. The true share with any hit is near 10%. Unless noted, calls follow the shape of the dose curve; as a rule, active = well fitted inhibition curve with a large enough effect; inconclusive = small, poorly fitted or top-dose-only effect; inactive = no such curve, though single readings can be large or run the other way.

SMILES	CtBP-E1A blk	Six1-Eya2 inh	JMJD2A Tudor	HP1b binding inh	G9a inh	BAZ2B inh
Cc1ccc(Cn2ccnc2SCC(=O)Nc2nnc(C)s2)cc1	nt	nt	i	i	i	i
Fc1ccc(-c2nc3ccccn3c2NCc2ccc3c(c2)OCO3)cc1	i	i	?	?	?	nt
COc1cc(C2C(=O)N(C3CCCC3)CC(=O)N2Cc2ccco2)ccc1OC(C)C (stereo not drawn)	i	i	i	i	79µM	i
Cc1ccc(CSc2nc3ccncc3[nH]2)cc1	i	i	i	i	i	i
CCc1cc2ccc(C)cc2nc1SCC(=O)N1CCN(C(=O)c2ccco2)CC1	i	i	89.1µM	?	?	?
O=C(O)CCN1C(=O)/C(=C\c2cccc(OCc3ccccc3)c2)SC1=S	i	?	i	i	?	i
Cc1ccc(C(C)C)cc1OCC(=O)NC1CCCCCCC1	i	i	i	i	i	i
CCc1ccc(CNC(=O)c2cnc3sc(N4CCOCC4)nn3c2=O)cc1	nt	nt	i	i	i	i
Cc1ccccc1OCC(=O)NNC(=S)NC(=O)c1ccccc1[N+](=O)[O-]	i	i	i	i	i	i
COc1ccc2oc(-c3ccc(NC(=O)c4ccc(Cl)cc4Cl)cc3)nc2c1	nt	nt	i	i	i	i
CCOC(=O)c1cnc2ccccc2c1Nc1ccc(C(=O)O)cc1	i	i	i	i	?	i
COc1cc(/C=C/C(=O)O)ccc1O	i	i	i	i	i[2.33 µM]	nt
O=C(c1ccc2c(c1)N(Cc1ccc(Cl)cc1)C(=O)c1ccccc1S2=O)N1CCN(c2ccccc2F)CC1 (stereo not drawn)	nt	nt	i	i	i	i
O=C1C(C=NCCCn2ccnc2)=C(O)c2ccccc21	i	i	i	i	nt	nt
COc1cccc(N2CC(NC(=O)c3ccc(S(=O)(=O)N4CCOCC4)cc3)CC2=O)c1 (stereo not drawn)	nt	nt	i	i	i	i
c1ccc(Cc2nnc3sc(-c4ccco4)nn23)cc1	i	i	?	?	35.5µM	?
Cc1cc(C)n(-c2nnc(C)c(=O)[nH]2)n1	?	?	1µM	i	2µM	7.1µM
Nc1nc(Nc2cccc(F)c2)nc2ccccc12	i	i	i	i	56.2µM	?
COc1ccc(OC)c(CNC(=O)Cc2ccc(NC(=O)N3CCCCc4ccccc43)cc2)c1	nt	nt	i	i	i	i
CN(C)CCNc1nc2sc3c(c2c(=O)n1CCc1ccccc1)CCCCC3	nt	i	50.1µM	i	39.8µM	44.7µM
O=C(COc1ccc(-c2ccccc2)cc1)N1CCCC1	nt	i	i	i	35.5µM	?
O=C(O)C1CCC(=O)N1C1c2ccccc2Oc2ccccc21 (stereo not drawn)	i	i	i	i	i	i
O=C(Nc1ccc(Oc2ccccc2)cc1)C1CCN(S(=O)(=O)c2ccccc2)CC1	nt	nt	i	i	?	i
Cc1ccc(NC(=O)Cn2c(=O)ccc3cc(S(=O)(=O)N4CCC(C)CC4)ccc32)c(C)c1	nt	nt	i	i	i	i
CCn1c(SCC(=O)NC2CCCCC2)nnc1-c1cccs1	i	i	i	i	i[12.7 µM]	i
SMILES	CtBP-E1A blk	Six1-Eya2 inh	JMJD2A Tudor	HP1b binding inh	G9a inh	BAZ2B inh
COc1ccc2[nH]c(=O)c(CNc3ccc(C)cc3C)cc2c1	i	i	i	i	20µM	i
O=C(CCS(=O)(=O)c1ccc(Cl)cc1)Nc1ccccc1Br	i	i	i	i	i	i
CC(C)C[C@@H](CNCC(=O)[C@H](C)NC(=O)c1[nH]cnc1C(=O)N[C@@H](C)CN)NC(=O)c1nc[nH]c1C(=O)N[C@@H](CC(=O)O)C(=O)O	i	i	79.4µM	?	nt	nt
CCN(CC)CCNCc1cc(Cl)c(OCC(=O)Nc2ccccc2)c(OC)c1	i	i	i	i	45µM	i
Cc1cc2nc3c(=O)[nH]c(=S)[nH]c3nc2cc1NC(=O)C(F)(F)F	?	?	i	i	28µM	i
Cc1csc(SCC(=O)Nc2nc(-c3ccccc3)cs2)n1	i	i	i	i	i	i
CCC(=O)Nc1nc(C)c(-c2csc(Nc3cccc(O)c3)n2)s1	nt	i	40µM	i	40µM	?
COc1ccc(CNC(=O)c2c([S-])n(-c3ccc(C)cc3)c3cccc[n+]23)cc1	i	i	3.2µM	i	4µM	nt
O=C(COc1ccccc1F)Nc1ccc2nc(SCC(=O)N3CCCC3)sc2c1	nt	nt	i	i	i	i
CCc1ccc(Oc2c(C(F)(F)F)oc3c(CN4CCN(CC)CC4)c(O)ccc3c2=O)cc1	nt	nt	i	i	i	?
CCOC(=O)c1c(-c2ccccc2)csc1NC(=O)/C(C#N)=C\c1ccc(O)c(OC)c1	i	i	28µM	?	nt	nt
COc1cc(CC(CC(=O)O)CC(C)OCc2ccccc2)cc(OC)c1 (stereo not drawn)	i	i	i	i	1.41µM	i
CC1(C)C2CCC(C2)C1(C)NC(=O)CN1CCCC1 (stereo not drawn)	i	i	28µM	i	5µM	?
CC1CCN(c2ccc(C(=O)O)cc2NS(=O)(=O)c2ccc(Br)cc2)CC1	i	i	i	i	28.2µM	i
OCCNc1ncnc2c1c(-c1ccccc1)c(-c1ccccc1)n2Cc1ccco1	i	i	56µM	i	18µM	50µM
CC(C)=O	nt	nt	nt	nt	i	nt
Cc1sc2c(c1C)c(=O)n(Cc1ccccc1)c(=O)n2CC(=O)Nc1cccc(Cl)c1	nt	nt	i	i	i	i
CC(Oc1ccc(F)cc1)C(=O)N1CCC(c2nc3ccccc3s2)CC1 (stereo not drawn)	nt	nt	i	i	i	i
O=C(CCC1N=C2c3ccccc3N=C(SCC(=O)Nc3ccccc3F)N2C1=O)NCc1ccco1 (stereo not drawn)	nt	nt	i	i	i	i
CCOC(=O)c1ccccc1NC(=O)Cn1c(=O)n(Cc2nc(C)no2)c(=O)c2ccccc21	nt	nt	i	i	i	i
C=CCn1c(-c2cccc(Cl)c2)n[nH]c1=S	i	i	10µM	i	2.82µM	i
COc1ccc(CCn2c(=O)c3cccnc3n(CC(=O)Nc3c(C)cc(C)cc3C)c2=O)cc1OC	nt	nt	i	i	i	i
CCN(CC)c1ccc(CNc2ccc3c(c2)ncn3C(C)(C)C)cc1	i	i	14µM	?	14µM	11µM
